Screening results from PubChem.
miR-122 inh: miR-122 suppressors via Renilla sensor increase, primary screen, cell-based, Huh7 psiCHECK-miR122, Renilla luciferase, single point. 0.14% of 340,000 active. activation, % at 12.5 µM. AID 623901, 2012. 48 h;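 active means mean activation of 30% or more, with every replicate also reaching 30%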;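 further: higher luciferase signal means stronger suppression of miR-122 activity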
Large screens that a line does not name were inactive. The full list was thinned out, with hits kept by preference.

CNC[C@@H]1Oc2cc(C#Cc3cccc(F)c3)ccc2S(=O)(=O)N([C@@H](C)CO)C[C@H]1C	none
CC(C)CC#Cc1ccc2c(c1)O[C@H](CN(C)C(=O)NC1CCCC1)[C@@H](C)CN([C@H](C)CO)S2(=O)=O	none
COCC(=O)N(C)C[C@H]1Oc2cc(-c3ccccc3)ccc2S(=O)(=O)N([C@H](C)CO)C[C@@H]1C	none
N#CCc1c(C#N)c(N)nc(N2CCN(S(=O)(=O)c3ccccc3)CC2)c1C#N	miR-122 inh 35.8
CN1C(=O)c2cc(NC(=O)c3cccs3)ccc2OC[C@H]2O[C@H](CC(=O)NCC(F)(F)F)CC[C@H]21	miR-122 inh 50.0
CCCNC(=O)Nc1ccc2c(c1)OC[C@H](C)N(C)C[C@H](C)[C@@H](OC)CN(C)C2=O	none
CCCn1c(CC)nc([N+](=O)[O-])c1S(=O)(=O)c1ccccc1	miR-122 inh 48
Cc1ccc(S(=O)(=O)c2ccc([N+](=O)[O-])cn2)cc1	miR-122 inh 33
C[C@@H]1CN([C@@H](C)CO)S(=O)(=O)c2ccc(C#CCN(C)C)cc2O[C@@H]1CN(C)C(=O)CN(C)C	none
CO[C@H]1CN(C)C(=O)c2cc(NC(=O)C3CCOCC3)ccc2OC[C@@H](C)N(C)C[C@@H]1C	none
CCc1ccccc1NC(=O)CN(C)C(=O)Cn1ncc(Cl)c(Cl)c1=O	miR-122 inh 63
C[C@@H]1CN([C@H](C)CO)C(=O)c2cc(C#CC3(O)CCCC3)cnc2O[C@@H]1CN(C)C(=O)CN(C)C	none
C[C@H]1CN([C@@H](C)CO)C(=O)c2cc(-c3ccc(F)cc3)cnc2O[C@@H]1CN(C)CC1CCOCC1	none
CCCNC(=O)C[C@@H]1CC[C@@H]2[C@H](COc3ccc(NC(=O)Nc4c(C)noc4C)cc3C(=O)N2C)O1	none
COc1ccc(NC(=O)N(C)C[C@H]2Oc3ncc(C4=CCCC4)cc3C(=O)N([C@@H](C)CO)C[C@@H]2C)cc1	none
CC(=O)Nc1ccc(S(=O)(=O)Nc2cccc(-c3nc4ccccc4o3)c2)cc1	none
C[C@H]1CN([C@@H](C)CO)S(=O)(=O)c2ccc(C#Cc3cccnc3)cc2O[C@@H]1CN(C)CC1CCOCC1	none
C[C@H]1CN([C@@H](C)CO)C(=O)c2cc(-c3cncnc3)cnc2O[C@@H]1CN(C)Cc1ccccc1	none
CCC(=O)Nc1ccc2c(c1)OC[C@H](C)N(C(=O)c1ccncc1)C[C@@H](C)[C@H](OC)CN(C)C2=O	none
C[C@H]1CN([C@@H](C)CO)C(=O)c2cc(-c3ccc(F)cc3)cnc2O[C@@H]1CN(C)Cc1ccc(C(=O)O)cc1	none
Cc1cc(C)cc(NC(=O)c2ccc(CSc3nnc(C)s3)cc2)c1	miR-122 inh 34
C[C@H]1CN([C@@H](C)CO)C(=O)c2cc(C#Cc3ccccc3)cnc2O[C@@H]1CN(C)C(=O)c1ccccn1	none
C[C@@H]1CN([C@H](C)CO)C(=O)c2cc(-c3cccc(F)c3)cnc2O[C@@H]1CN(C)C(=O)c1ccccn1	none
C[C@@H]1CN([C@@H](C)CO)S(=O)(=O)c2ccc(Br)cc2O[C@@H]1CN(C)CC1CCOCC1	none
COc1ccccc1-c1cnc2c(c1)C(=O)N([C@H](C)CO)C[C@@H](C)[C@@H](CN(C)Cc1ccccc1)O2	none
COCC(=O)N(C)C[C@H]1Oc2ncc(C#Cc3ccncc3)cc2C(=O)N([C@@H](C)CO)C[C@H]1C	none
Cc1cccc(NC(=O)Nc2ccc3c(c2)C(=O)N(C)[C@H]2CC[C@@H](CC(=O)NCc4ccccc4Cl)O[C@H]2CO3)c1	miR-122 inh 36.7
COCC#Cc1cnc2c(c1)C(=O)N([C@H](C)CO)C[C@H](C)[C@@H](CN(C)C(=O)Nc1ccc(OC)cc1)O2	none
CC(=O)Nc1ccc(NS(=O)(=O)c2ccc3ccccc3c2)cc1	none
C[C@H]1CN([C@@H](C)CO)S(=O)(=O)c2ccc(-c3ccncc3)cc2O[C@@H]1CN(C)C(=O)C1CC1	none
COc1ccc(S(=O)(=O)Nc2cc(C)cc(C)n2)c2ccccc12	miR-122 inh 30.9
C[C@@H]1CN([C@H](C)CO)C(=O)c2cc(-c3cccc(C(=O)N(C)C)c3)cnc2O[C@@H]1CN(C)CC1CC1	none
C[C@@H]1CN([C@@H](C)CO)C(=O)c2cc(-c3ccncc3)cnc2O[C@H]1CN(C)C(=O)c1ccccc1F	none
CC(C)CC#Cc1cnc2c(c1)C(=O)N([C@@H](C)CO)C[C@@H](C)[C@H](CN(C)C(=O)Cc1ccccc1)O2	none
CCOc1ccc(-c2nnc(SCC(=O)Nc3ccc4c(c3)c3ccccc3n4CC)n2N)cc1	miR-122 inh 54
COCC(=O)N(C)C[C@H]1Oc2ncc(C#Cc3ccncc3)cc2C(=O)N([C@@H](C)CO)C[C@@H]1C	none
C/C=C/c1cnc2c(c1)C(=O)N([C@H](C)CO)C[C@@H](C)[C@H](CN(C)C(=O)Cc1cccnc1)O2	none
C[C@H]1CN([C@@H](C)CO)S(=O)(=O)c2ccc(C#Cc3cccnc3)cc2O[C@@H]1CN(C)C(=O)C1CC1	none
CO[C@@H]1CN(C)C(=O)c2cc(NC(C)=O)ccc2OC[C@@H](C)N(C(=O)c2ccccc2)C[C@H]1C	none
COc1ccc(NS(=O)(=O)c2cc(OC)ccc2OC)cc1	none
CCCNC(=O)C[C@@H]1CC[C@H]2[C@H](COc3ccc(NC(=O)c4ccc5c(c4)OCO5)cc3C(=O)N2C)O1	none
CO[C@@H]1CN(C)C(=O)c2ccc(NC(=O)C3CCC3)cc2OC[C@@H](C)NC[C@H]1C	none
Cc1ccc(S(=O)(=O)N(C)C[C@H]2Oc3ccc(NC(=O)Nc4ccc(C(F)(F)F)cc4)cc3C(=O)N([C@H](C)CO)C[C@H]2C)cc1	none
C[C@@H]1CN([C@@H](C)CO)C(=O)c2cc(C#Cc3ccccn3)cnc2O[C@H]1CN(C)C(=O)CCN1CCCCC1	none
C[C@@H]1CN([C@H](C)CO)C(=O)c2cc(C#C[C@@H](C)O)cnc2O[C@H]1CN(C)Cc1cncnc1	none
O=C(NCCCN1CCN(Cc2ccccc2)CC1)c1nnc(Cc2c(F)cccc2Cl)o1	none
C[C@@H]1CN([C@@H](C)CO)S(=O)(=O)c2ccc(-c3ccccc3)cc2O[C@@H]1CN(C)Cc1cncnc1	none
C[C@H](CO)N1C[C@H](C)[C@@H](CN(C)C(=O)NC2CCCCC2)Oc2ncc(-c3ccccc3F)cc2C1=O	none
C[C@H]1CN([C@@H](C)CO)C(=O)c2cc(-c3ccc(F)cc3)cnc2O[C@H]1CN(C)C(=O)c1cccnc1	none
CC(C)CC#Cc1ccc([C@H]2[C@@H](CO)N3CCCCN(S(=O)(=O)Cc4ccccc4)C[C@H]23)cc1	miR-122 inh 35
CO[C@@H]1CN(C)C(=O)c2cc(NC(=O)Nc3ccccc3)ccc2OC[C@H](C)NC[C@@H]1C	none
C[C@H]1CN([C@@H](C)CO)C(=O)c2cc(-c3ccncc3)cnc2O[C@@H]1CN(C)C(=O)Cc1ccccn1	none
COCC(=O)Nc1ccc2c(c1)C(=O)N(C)[C@H]1CC[C@@H](CC(=O)O)O[C@H]1CO2	none
C[C@H](CO)N1C[C@H](C)[C@@H](CN(C)Cc2ccccn2)Oc2ncc(C#Cc3ccc(F)cc3)cc2C1=O	none
COc1ccc(-c2cnc3c(c2)C(=O)N([C@H](C)CO)C[C@@H](C)[C@H](CN(C)C(=O)C2CCOCC2)O3)cc1	none
CC(=O)N(C)C[C@@H]1Oc2cc(C#C[C@H](C)O)ccc2S(=O)(=O)N([C@@H](C)CO)C[C@@H]1C	none
